Assay results from the supplement of paper PMC6555819.

Assays:
Experiment in all cases: PBM binding z-score (relative to random genomic background probes); higher = stronger binding; sequences stand for … in GC…GCGATTGACAGCGTAGAATGAAGG
[1] = test system: FXR:RXRa (NR concentration 270 nM, RXRa partner concentration 90 nM)
Outline: (§1)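 Custom Agilent 4×180K protein-binding microarrays carried double-stranded probes, each with a 34-nt variable region. These regions held direct-repeat seeds, single-nucleotide variants, half-site ablations and random human genomic background sequences. Ligand-free nuclear receptor dimers were incubated on the arrays for 1 h, antibodies against each partner (one per run) detected binding, and scanned fluorescence was regression-normalized. Binding z-scores take the random background probes as reference.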

[2] = test system: LXRa:RXRa (NR concentration 270 nM, RXRa partner concentration 90 nM)
Outline: as §1

[3] = test system: LXRa homodimer (NR concentration 270 nM)
Outline: as §1

[4] = test system: LXRb:RXRa (NR concentration 270 nM, RXRa partner concentration 90 nM)
Outline: as §1

[5] = test system: LXRb homodimer (NR concentration 270 nM)
Outline: as §1

[6] = test system: PPARa:RXRa (NR concentration 270 nM, RXRa partner concentration 90 nM)
Outline: as §1

[7] = test system: PPARg:RXRa (NR concentration 180 nM, RXRa partner concentration 90 nM)
Outline: as §1

[8] = test system: PPARg:RXRa 270nM:90nM, anti-RXR (NR concentration 270 nM, RXRa partner concentration 90 nM)
Outline: as §1

[9] = test system: PPARg:RXRa 30nM:10nM, anti-RXR (NR concentration 30 nM, RXRa partner concentration 10 nM)
Outline: as §1

[10] = test system: PPARg:RXRa 90nM:30nM, anti-RXR (NR concentration 90 nM, RXRa partner concentration 30 nM)
Outline: as §1

[11] = test system: PPARg:RXRa DBDmut IVT, anti-RXR (DBD mutation: RXRa K156A/R161A, NR concentration 270 nM, RXRa partner concentration 90 nM)
Outline: as §1

[12] = test system: PPARg:RXRa IVT, anti-PPARg (NR concentration 270 nM, RXRa partner concentration 90 nM)
Outline: as §1

[13] = test system: PPARg DBDmut:RXRa IVT, anti-PPARg (DBD mutation: PPARg1 K132A/R137A, NR concentration 270 nM, RXRa partner concentration 90 nM)
Outline: as §1

[14] = test system: PPARg DBDmut IVT, anti-PPARg (DBD mutation: PPARg1 K132A/R137A, NR concentration 270 nM)
Outline: as §1

[15] = test system: PPARg homodimer (NR concentration 180 nM)
Outline: as §1

[16] = test system: PXR:RXRa (NR concentration 270 nM, RXRa partner concentration 90 nM)
Outline: as §1

[17] = test system: PXR homodimer (NR concentration 270 nM)
Outline: as §1

[18] = test system: RARa:RXR (NR concentration 270 nM, RXRa partner concentration 90 nM)
Outline: as §1

[19] = test system: RARa homodimer (NR concentration 270 nM)
Outline: as §1

[20] = test system: RARb:RXRa (NR concentration 270 nM, RXRa partner concentration 90 nM)
Outline: as §1

Sequence	PBM binding z-score [1]	PBM binding z-score [2]	PBM binding z-score [3]	PBM binding z-score [4]	PBM binding z-score [5]	PBM binding z-score [6]	PBM binding z-score [7]	PBM binding z-score [8]	PBM binding z-score [9]	PBM binding z-score [10]	PBM binding z-score [11]	PBM binding z-score [12]	PBM binding z-score [13]	PBM binding z-score [14]	PBM binding z-score [15]	PBM binding z-score [16]	PBM binding z-score [17]	PBM binding z-score [18]	PBM binding z-score [19]	PBM binding z-score [20]
TCTTGTAGATCAAGCACGTTAAGAAAGCCTGAGT	0.465	0.232	-0.171	0.106	-0.495	0.484	-0.254	1.12	2.5	1.97	1.73	0.108	0.449	0.566	0.56	0.445	-0.148	0.501	-0.338	-0.035
AGTCAAAGTTCAGGACGAGGTAACTTAAAGCACG	4.45	3.83	1.38	2.1	0.364	3.59	4.72	4.85	2.02	3.7	-0.0506	2.05	0.457	0.0759	1.75	3.24	1.4	2.84	1.02	4.25
AGAATGAGGTGATACGTAGATCAGGGAAGAAAGT	0.335	-0.0138	-0.435	-0.252	-0.444	1.52	1.16	1.16	0.448	0.958	4.06	2.23	1.58	0.564	0.0718	-0.029	0.133	0.117	-0.0248	0.411
CGTCCAAGGTCATAGGAGGTCAGTTAAGACAGAT	7.74	7.74	5.66	6.32	1.11	5.68	5.84	5.96	2.29	4.5	3.03	4.5	0.532	0.526	3.95	6.47	4.13	5.73	1.43	5.36
ACAGACAGGTGATGAAAGTAACTCAGGCTATCAT	-0.313	-0.244	-0.212	-0.34	-0.446	-0.12	0.596	-0.0784	-0.0592	-0.305	-0.123	0.107	0.648	-0.00926	-0.948	-0.313	0.153	-0.63	-0.762	0.0648
AGAATGAGGTTACGATCAGGGAAACAGAATACAT	1.98	1.94	-0.122	1.75	-0.632	3.9	2.97	2.65	1.2	2.18	3.35	3.6	1.79	0.837	0.684	1.19	0.235	1.92	0.462	2.16
GCGACTGGGGCAAAGCAGGTTACGATAAGGTTGG	0.296	-0.117	-0.718	0.363	-0.982	1.47	1.32	1.43	-0.188	0.405	4.13	3.73	-0.523	-0.59	0.215	0.285	-0.433	0.352	-0.129	0.879
GCTAGCAGGCCATTTGAGTCACTCAATGACGGGC	-0.524	-0.643	-0.699	-1.05	-0.622	-0.463	0.311	-0.7	-0.625	-0.728	0.829	-0.00694	-0.509	-2.18	-0.951	-0.369	-0.961	-0.381	-1.15	0.073
TCTTGTGGATCAATAGAGGTTAAGAAAGTGCGCT	0.938	3.27	0.355	1.91	0.376	1.63	-0.178	1.51	2.31	1.64	1.7	0.901	0.673	0.819	0.64	2.88	0.306	1.69	0.244	0.915
ACAGCCAGGTGAGTGAAGGTAACTCAGCTGGACG	0.0409	-0.362	-0.936	-0.925	-1.03	-0.248	0.164	-0.463	-0.822	-0.5	0.411	0.424	-0.718	-0.566	-0.774	-0.607	-0.722	-0.11	-0.431	0.179
CCTACTGGGCCATCAGGTCATGGATATCAACGTT	1.24	1.22	0.743	1.49	-0.453	3.14	3.59	4.15	1.85	3.37	4.54	5.33	1.99	0.266	1.85	1.58	0.00422	2.45	-0.165	2.31
GATACAGGGTCAAGGCCAGAGTCCGCGTATTGAT	6.15	4.03	-0.217	3.58	0.0048	5.35	5.26	5.31	1.52	3.89	2.59	3.9	-0.201	-0.204	1.62	3.79	0.344	4.03	0.185	4.39
AGAATGAGGTTATGCGTAGATCAGGGAAGAAAGT	1.66	1.51	-0.231	1.31	-0.169	3.1	1.44	2	0.664	1.12	2.31	2.01	0.845	0.71	0.621	0.966	0.308	1.32	0.403	1.57
CCTTACGGGTCACTCCAGATTATAGCATCGGAGT	4.83	4.8	-0.0778	2.91	0.399	4.41	3.39	3.43	0.931	2.35	2.52	3.47	0.108	0.192	1.74	2.59	0.423	2.96	0.564	3.75
